Assay results reported in PubChem BioAssay.
The source made the active and inactive calls. Unless noted, how the calls were made is not given here.

What was measured:
[1] = A549 cell viability effects, profiling panel, calcein-AM fluorescence, 48 h, basal (AID 1162); conditions: higher = more signal; further: test concentration not given here
[2] = adipocyte viability effects, profiling panel, cell-based, 3T3-L1 adipocytes, calcein-AM fluorescence, 48 h, basal (AID 1163); conditions: 3T3-L1 adipocytes viability, higher = more signal; further: test concentration not given here
[3] = HepG2 cell viability effects, profiling panel, calcein-AM fluorescence, 48 h, basal (AID 1164); conditions: higher = more signal; further: test concentration not given here
[4] = MM1S cell viability effects, profiling panel, calcein-AM fluorescence, 48 h, basal (AID 1165); conditions: higher = more signal;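 further: viability of MM1S multiple myeloma cells under basal unstimulated conditions; test concentration not given here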
[5] = basal RPMI8226 viability, no added stimulus, profiling panel, cell-based, calcein-AM fluorescence, 48 h, PK04 Diversity Set (AID 1166); conditions: RPMI8226 myeloma viability, higher = more signal;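 further: cells grown under basal conditions without added stimulus; test concentration not given here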
[6] = basal HepG2 mitochondrial membrane potential changes, profiling panel, cell-based, JC-1 fluorescence, 24 h, 100 nL compound (AID 1167); conditions: higher = more signal; further: test concentration not given here
[7] = basal 3T3-L1 adipocyte mitochondrial potential changes, profiling panel, cell-based, JC-1 fluorescence, 3T3-L1 adipocytes, 24 h, 100 nL compound (AID 1168); conditions: JC-1 mitochondrial fluorescence, higher = more signal, called active from +8 up or from −8 down; further: test concentration not given here
[8] = basal RPMI8226 mitochondrial membrane potential changes, profiling panel, cell-based, JC-1 fluorescence, 24 h, 100 nL compound (AID 1169); conditions: RPMI8226 myeloma, JC-1 mitochondrial potential fluorescence, higher = more signal; further: test concentration not given here
[9] = basal MM1S mitochondrial membrane potential changes, profiling panel, cell-based, JC-1 fluorescence, 24 h, 100 nL compound (AID 1170); conditions: higher = more signal; further: test concentration not given here
[10] = A549 lung cancer cell viability effects, profiling panel, resazurin fluorescence, 24 h, PK04 Diversity Set (AID 1171); conditions: higher = more signal, called active from +8 up or from −8 down; further: test concentration not given here
[11] = HepG2 liver cancer cell viability effects, profiling panel, resazurin fluorescence, 24 h, PK04 Diversity Set (AID 1172); conditions: higher = more signal; further: test concentration not given here
[12] = basal S. cerevisiae growth modulation, no modifier, primary screen, OD600, strain BY4716, 24 h, basal condition (AID 1173); conditions: OD600, 24 h, higher = more signal, called active from +8 up or from −8 down
[13] = MM1S myeloma cell viability, profiling panel, resazurin fluorescence, basal, 24 h, PK04 Diversity Set (AID 1174); conditions: higher = more signal, called active from +8 up or from −8 down;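 further: MM1S multiple myeloma cell line; test concentration not given here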
[14] = molecular target: Dihydroorotate dehydrogenase (quinone), mitochondrial (Plasmodium falciparum (isolate 3D7)) (UniProt Q08210); assay: PfDHODH enzyme inhibitors, primary screen, biochemical, C-terminal His tag, absorbance 600 nm (AID 1175); conditions: DCIP absorbance 600 nm, higher = more signal, called active from +8 up or from −8 down;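 further: recombinant parasite enzyme with a five histidine tag at its C terminus; test concentration not given here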
[15] = P. aeruginosa biofilm formation inhibitors, primary screen, strain PAO1, LB-PBS medium, absorbance 600 nm (AID 1176); further: test concentration not given here; conditions: P. aeruginosa PAO1 growth/biofilm, A600, 12 h; higher = more signal
[16] = S. cerevisiae RM11-1a growth modifiers, primary screen, strain RM11-1a, OD600, basal, 24 h (AID 1177); conditions: OD600, 24 h, higher = more signal, called active from +8 up or from −8 down;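 further: cultures grown under basal conditions with no added stressor; test concentration not given here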
[17] = E. coli acrAB mutant growth effects, primary screen, E. coli filamentation inducers, strain DRC39, OD650, 24 h (AID 1178); conditions: higher = more signal, called active from +8 up or from −8 down;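 further: growth measured as culture turbidity by optical density at 650 nm; test concentration not given here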
[18] = E. coli acrAB mutant growth effects, primary screen, E. coli filamentation inducers, strain DRC39, OD650, 48 h (AID 1179);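 further: screen aims at cell division blockers that make cells filament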; conditions: E. coli DRC39 delta-acrAB growth, higher = more signal, called active from +8 up or from −8 down
[19] = RPMI8226 myeloma cell viability, profiling panel, resazurin fluorescence, basal, 24 h, PK04 Diversity Set (AID 1180); conditions: higher = more signal;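 further: RPMI8826 multiple myeloma cell line at 5000 cells per well; test concentration not given here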
[20] = molecular target: E3 ubiquitin-protein ligase XIAP (Homo sapiens) (UniProt P98170); assay: XIAP binders, primary screen, biophysical, small-molecule microarray, fluorescence 635 nm (AID 1181); conditions: small-molecule microarray binding, higher = more signal;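 further: score merges 667 nm emission and signal to noise over triplicate slides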
Chain of E3 ubiquitin-protein ligase XIAP (Homo sapiens) (P98170 whole entry, looked up): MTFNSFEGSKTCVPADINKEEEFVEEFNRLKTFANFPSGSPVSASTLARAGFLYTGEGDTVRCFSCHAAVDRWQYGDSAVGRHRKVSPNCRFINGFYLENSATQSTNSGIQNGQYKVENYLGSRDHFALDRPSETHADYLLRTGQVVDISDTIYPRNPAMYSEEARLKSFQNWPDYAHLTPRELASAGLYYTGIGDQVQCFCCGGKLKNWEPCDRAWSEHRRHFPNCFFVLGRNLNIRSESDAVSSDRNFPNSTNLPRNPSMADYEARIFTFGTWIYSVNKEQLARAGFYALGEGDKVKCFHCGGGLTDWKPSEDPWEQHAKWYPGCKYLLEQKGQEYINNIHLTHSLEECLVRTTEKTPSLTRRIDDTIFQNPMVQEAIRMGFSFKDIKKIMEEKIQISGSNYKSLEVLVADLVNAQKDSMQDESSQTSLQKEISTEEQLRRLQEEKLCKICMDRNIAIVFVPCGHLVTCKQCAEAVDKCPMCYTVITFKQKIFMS

Chain of Dihydroorotate dehydrogenase (quinone), mitochondrial (Plasmodium falciparum (isolate 3D7)) (Q08210 whole entry, looked up): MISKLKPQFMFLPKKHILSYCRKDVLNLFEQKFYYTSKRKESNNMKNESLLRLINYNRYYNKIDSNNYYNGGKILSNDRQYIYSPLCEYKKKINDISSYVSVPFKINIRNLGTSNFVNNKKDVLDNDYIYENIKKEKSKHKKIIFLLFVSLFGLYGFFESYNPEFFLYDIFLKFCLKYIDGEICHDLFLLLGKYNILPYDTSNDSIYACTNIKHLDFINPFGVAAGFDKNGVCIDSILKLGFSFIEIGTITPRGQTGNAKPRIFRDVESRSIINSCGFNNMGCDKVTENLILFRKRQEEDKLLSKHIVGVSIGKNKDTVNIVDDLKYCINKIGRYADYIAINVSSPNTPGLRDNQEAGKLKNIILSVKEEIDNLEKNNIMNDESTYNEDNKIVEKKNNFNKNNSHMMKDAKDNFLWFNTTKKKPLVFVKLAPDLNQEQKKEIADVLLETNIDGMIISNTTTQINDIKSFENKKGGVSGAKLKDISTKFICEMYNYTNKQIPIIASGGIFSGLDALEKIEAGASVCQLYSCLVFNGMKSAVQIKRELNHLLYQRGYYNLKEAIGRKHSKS

Structure (SMILES) | z-score [1] | z-score [2] | z-score [3] | z-score [4] | z-score [5] | z-score [6] | z-score [7] | z-score [8] | z-score [9] | z-score [10] | z-score [11] | z-score [12] | z-score [13] | composite z-score [14] | z-score [15] | z-score [16] | z-score [17] | z-score [18] | z-score [19] | composite z-score [20]
O=C1O[C@H](Cc2ccccc2)[C@@H]2[C@H]3C=CCCC=C3CN2[C@H]1Cc1ccc(O)cc1 | 0.405 | -0.276 | 0.146 | -3.14 | -0.148 | -2.65 | -0.639 (inactive) | -1.05 | -1.69 | 0.745 (inactive) | 1.28 | -2.92 (inactive) | 0.303 (inactive) | -0.259 (inactive) | 0.118 (inactive) | -0.0533 (inactive) | 0.616 (inactive) | 0.746 (inactive) | -0.095 | 0.269
N#Cc1ccc(NN2C(C(O)C3CC=CCC3)C=CC3C(=O)N(c4ccccc4)C(=O)C32)cc1 (stereo not given) | -0.726 | -0.613 | 0.921 | -0.318 | -0.265 | -0.795 | -1.14 (inactive) | 0.418 | -0.508 | -0.997 (inactive) | -1.3 | 0.0837 (inactive) | -0.609 (inactive) | 0.0758 (inactive) | 1.36 (inactive) | 0.601 (inactive) | 0.0108 (inactive) | 0.123 (inactive) | -0.382 | -0.0848
C=C(COC)C(=O)CC[C@@H](OC(C)=O)c1ccccc1OCCO | 0.177 | 1.37 | -0.601 | -3.28 | -1.75 | 0.143 | -0.22 (inactive) | -0.557 | -1.82 | 0.837 (inactive) | 0.463 | -0.947 (inactive) | -0.851 (inactive) | -1.34 (inactive) | 0.166 (inactive) | -1.56 (inactive) | 0.661 (inactive) | -0.061 (inactive) | -1.09 | -0.102
C=C(C)[C@@H]1CC=C(C(O)C2C=CC3C(=O)N(C)C(=O)C3N2Nc2ccc([N+](=O)[O-])cc2[N+](=O)[O-])CC1 (stereo not given in full) | -0.34 | -0.924 | -0.303 | -0.731 | -2.48 | -0.286 | -1.71 (inactive) | 0.553 | -0.755 | -0.375 (inactive) | -0.902 | 0.522 (inactive) | -1.28 (inactive) | -0.109 (inactive) | 0.599 (inactive) | 0.442 (inactive) | -0.358 (inactive) | -0.339 (inactive) | -1.1 | 0.158
